# Assay results reported in PubChem BioAssay (Tox21).
# Inconclusive results are not listed. Values without a mark were called inactive. Calls come from the whole dose curve; as a rule, active = well fitted activation curve with a large enough effect in the signal ratio in the repeat runs, with a control signal flat (not every such curve was filed as active); inconclusive = weak or mixed curves; inactive = flat fitted curve, though single readings scatter; the % refers to the signal ratio.
# Assay: qHTS assay for small molecule activators of the heat shock response signaling pathway (AID 743210)
# Details: HeLa HSE-bla reporter, beta-lactamase ratio, 5 h; series mostly up to 62.6 µM; activation: at the top concentration
# From the text: U.S. Tox21 Program National Center for Advancing Translational Sciences [NCATS] NIH Chemical Genomics Center [NCGC] U.S. Environmental Protection Agency [EPA] National Institutes of Environmental Health Sciences [NIEHS] National Toxicology Program [NTP] U.S. Food and Drug Administration [FDA] Tox21 Assay Overview: Various chemicals, environmental and physiological stress conditions may lead to the activation of heat shock response/ unfolded protein response (HSR/UPR). There are three heat shock transcription factors (HSFs) (HSF-1, -2, and -4) mediating transcriptional regulation of the human HSR. To identify the compounds that activate HSR signaling, HSE-bla HeLa cell line (Invitrogen, Carlsbad, CA, USA) containing a beta-lactamase reporter gene under the control of the heat shock response elements was used to screen the Tox21 10K compound library.
# Tox21 Assay Protocol Summary: The CellSensor HSE-bla HeLa cells (Invitrogen, Carlsbad, CA, USA) were dispensed at 1500 cells/6uL/well into 1536-well black wall/clear bottom plates using a Multidrop combi (Thermo Fisher Scientific, Waltham, MA) dispenser. After the assay plates were incubated at 37 C and 5% CO2 overnight, 23 nL of compounds dissolved in DMSO, positive controls or DMSO only was transferred to the assay plate by a Pintool station (Kalypsys, San Diego, CA). The plates were incubated at 37 C for 5 h. After 1 uL of LiveBLAzerTM B/G FRET substrate was added using a Flying Reagent Dispenser (Beckman Coulter, Indianapolis, IN, USA), the plates were incubated at room temperature for 2.5 h, and fluorescence intensity was measured by an Envision plate reader (PerkinElmer, Shelton, CT).
# % is set by controls: 0 for no effect and ±100 for the full control effect.
row,Compound,activation
1,C(CCOCC1CO1)COCC1CO1 (stereo not given),-0.156%
2,CNC(=O)Oc1ccc(N(C)C)c(C)c1,-0.619%
3,CCOP(=S)(OCC)Oc1ncn(-c2ccccc2)n1,0.228%
4,COP(=S)(OC)Oc1ccc(S(N)(=O)=O)cc1,-0.792%
5,CCCSP(=O)(OCC)Oc1ccc(Br)cc1Cl (stereo not given),0.577%
6,Cc1ncc2n1-c1ccc(Cl)cc1C(c1ccccc1F)=NC2,-0.379%
7,Nc1cc2c3c(c1)C(c1ccccc1)=N[C@@H](NC(=O)c1cccnc1)C(=O)N3CC2,0.748%
8,CC(C)(C)C(=O)C(Oc1ccc(Cl)cc1)n1cncn1 (stereo not given),-0.638%
9,C[N+](=O)[O-],0.174%
10,CC1=C(C(=O)O)N2C(=O)[C@@H](N)[C@H]2SC1,1.17% [at 29.1 µM]
11,OC(Cn1cncn1)(c1ccc(F)cc1)c1ccccc1F (stereo not given),-0.282%
12,N#CCBr,-0.743% [at 81.1 µM]
13,CC(Cl)(Cl)[N+](=O)[O-],0.125%
14,CCS(=O)(=O)C(C)(C)S(=O)(=O)CC,0.354%
15,CCOC(=O)NC(=S)Nc1ccccc1NC(=S)NC(=O)OCC,4.15%
16,ClC(Cl)Br,-0.0157% [at 81.1 µM]
17,O=NN1CCCCC1,-0.127%
18,CSc1ccc(C(=O)C(C)(C)N2CCOCC2)cc1,0.604%
19,NC1=NC(=O)C(c2ccccc2)O1 (stereo not given),-0.48%
20,O=C(Nc1ccccc1)N(Cc1ccc(Cl)cc1)C1CCCC1,1.69%

row,Compound,activation
1,COc1cccc2c1cc([N+](=O)[O-])c1c(C(=O)O)cc3c(c12)OCO3,-0.271%
2,CCOP(=S)(OCC)Oc1nc(Cl)n(C(C)C)n1,0.0551%
3,CCN(Cc1ccc(Cl)nc1)/C(=C/[N+](=O)[O-])NC,-0.233%
4,O=C(Cc1ccccc1)OCc1ccccc1,0.7% [at 81.1 µM]
5,NC(=S)C(N)=S,0.832%
6,Cc1coc2c1CCC(C)C2 (stereo not given),0.401% [at 81.1 µM]
7,CCC(Cl)[N+](=O)[O-] (stereo not given),0.0744% [at 81.1 µM]
8,COc1ccc(C(=O)N2CCCC2=O)cc1,-2.23%
9,CSc1nc(N=[N+]=[N-])nc(NC(C)C)n1,-0.794%
10,c1cc[c]([Hg][c]2ccccc2)cc1,6.2%
11,O=[N+]([O-])c1cccc2cccnc12,-0.293% [at 81.1 µM]
12,CNC(=O)N(C)c1nc2ccccc2s1,-0.592%
13,CCCSC(=O)N(CCC)CCC,0.469%
14,CN/C(=N\[N+](=O)[O-])NCC1CCOC1 (stereo not given),-1.06%
15,CC1=NNC(=O)N(/N=C/c2cccnc2)C1,-1.57%
16,O=P(O)(Oc1ccccc1)Oc1ccccc1,-0.0072%
17,O=C(Oc1ccc(Br)cc1)N1CCN2CCC1CC2,-0.689%
18,O=NN1CCN(N=O)CC1,-0.0245%
19,O=C(Nc1ccccc1)c1ccccc1I,0.0099%
20,N#Cc1ccncc1,0.11% [at 81.1 µM]
